# High-throughput results deposited in PubChem BioAssay by National Center for Advancing Translational Sciences (NCATS).
# DT40 TDP1 no CPT: qHTS for Inhibitors of human tyrosyl-DNA phosphodiesterase 1 (TDP1): qHTS in cells in absence of CPT. DT40 Tdp1-/- hTDP1 cells, no CPT, ATP luminescence, 48 h. Potency, µM (top dose mostly 46.2 µM), for inactives: at the top dose activity change, negative = growth inhibition, hits mostly inhibitors. 420,000 tested, 15% active; also: potency is read from the fitted curve at half-maximal effect; nearly all actives have a fitted effect of over 55% in size
#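 Compound effects on proliferation are scored in DT40 Tdp1-/-;hTDP1 cells in the absence of CPT. ATP levels (CellTiter-Glo luminescence) are recorded after a ≥48 hr, 37 °C incubation.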
# Six1-Eya2 inh: blocks human Six1 binding to Eya2; 360,000 tested, 0.56% active; activity change, % (test concentration not listed); AlphaScreen GST-Six1/His-Eya2 binding, biochemical; hits give low values; in the data active = activity change below about -65%; inconclusive = mostly about -30% to -63%
#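 Six1/Eya2 binding was read as AlphaScreen signal after compounds were pinned into GST-Six1 plus His-tagged Eya2 (5X stock 250/500 nM) in pH 8.0 Tris/NaCl/TCEP buffer, beads added, then incubated 1 h, 37 C, dark.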
# TDP1 cell CPT: DT40-hTDP1 cell growth loss with CPT; 420,000 tested, 12% active; chicken DT40 Tdp1-/-;hTDP1 cells + 20 nM CPT, ATP luminescence, 48 h; Potency, µM (titrated, usually from 46.2 µM), without a hit: at the highest dose activity change, negative = growth inhibition, actives largely listed as inhibitors; also: potency is read from the fitted curve at half-maximal effect; nearly all actives have a fitted effect of over 55% in size
#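 Cell growth measured by CellTiter-Glo luminescence after a minimum 48 h, 37 C compound exposure with 20 nM CPT in Tdp1-knockout DT40 cells stably expressing hTDP1, seeded 400/well; qHTS titration format.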
# CtBP-E1A blk: inhibitors of CtBP/E1A interaction; AlphaScreen GST-E1A/His-CtBP binding, 1536-well; hits give low values; activity change, % (no concentration beside the values); 340,000 tested, 0.49% active; AID 651724; in the data active = activity change below about -65%; inconclusive = mostly about -30% to -63%
#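 GST-E1A and His-tagged CtBP (125 nM each as 5X stock) were preincubated with pin-transferred compound for 2 h at 37 °C in the dark, then glutathione donor and nickel acceptor beads were added for 1 h before AlphaScreen reading.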
# IL1B secr inh: blocks inflammasome-driven IL-1 beta release; activity change, % at 57.5 µM; THP-1 LPS/ATP IL-1B secretion, AlphaLISA, 16 h; hits give low values; 360,000 tested, 4.7% active; AID 743279; in the data active = activity change below about -50%; inconclusive = mostly about -30% to -49%
#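 Secreted IL-1B measured by AlphaLISA bead assay after 16 h compound exposure of THP-1 cells; compounds (final up to 57.5 uM) added 1 h before LPS (250 ng/mL) and ATP (1.25 mM) stimulation; lower signal means less secretion.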
# TDP1 inh: TDP1 (human) enzyme inhibition | Q9NUW8 | recombinant TDP1, AlphaScreen DNA substrate cleavage | Potency, µM (doses to about 130 µM), for the others: top-dose activity change, negative = inhibition, actives largely listed as inhibitors | 350,000 tested, 0.28% active | AID 485290; also: potency is read from the fitted curve at half-maximal effect; nearly all actives have a fitted effect of over 40% in size
# Target sequence (Q9NUW8 whole entry, looked up): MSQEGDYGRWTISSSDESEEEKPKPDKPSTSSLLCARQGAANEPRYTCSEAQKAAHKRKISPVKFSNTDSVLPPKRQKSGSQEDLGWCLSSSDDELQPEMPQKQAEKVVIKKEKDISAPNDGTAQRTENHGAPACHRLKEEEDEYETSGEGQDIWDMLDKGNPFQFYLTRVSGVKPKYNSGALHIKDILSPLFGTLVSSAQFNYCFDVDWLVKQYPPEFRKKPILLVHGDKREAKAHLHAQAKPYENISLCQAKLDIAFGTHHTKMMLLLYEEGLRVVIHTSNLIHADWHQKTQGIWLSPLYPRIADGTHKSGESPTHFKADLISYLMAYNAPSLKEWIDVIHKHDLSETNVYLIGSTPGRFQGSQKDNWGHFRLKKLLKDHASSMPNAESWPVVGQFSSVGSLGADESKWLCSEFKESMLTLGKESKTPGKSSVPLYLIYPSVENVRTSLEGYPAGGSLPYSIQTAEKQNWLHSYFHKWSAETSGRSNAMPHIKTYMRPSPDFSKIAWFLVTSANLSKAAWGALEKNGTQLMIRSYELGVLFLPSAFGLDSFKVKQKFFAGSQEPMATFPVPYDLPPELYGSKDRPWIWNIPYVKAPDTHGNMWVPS
#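 Enzyme-compound mixtures sat 15 min at room temperature, followed by a 5 min reaction with 15 nM final substrate and 10 min with AlphaScreen beads. Recombinant human Tdp1 was used at 1 nM final.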
# * hit, by the source's call; ? = inconclusive; . = no result shown; [ ] = remark or other dose. Most compounds without a hit are left out; they make up all but 18% or so of the library. Unless noted, calls follow the shape of the dose curve; as a rule, active = well fitted curve in the direction sought with a large enough effect; inconclusive = small, poorly fitted or top-dose-only effect, or another doubt; inactive = no such curve, though single readings can be large; an effect the other way counts as inactive or inconclusive. % is scaled to controls: 0 for no effect and ±100 for the full control effect.
SMILES,DT40 TDP1 no CPT,Six1-Eya2 inh,TDP1 cell CPT,CtBP-E1A blk,IL1B secr inh,TDP1 inh
CS(=O)(=O)N(Cc1ccccc1F)c1ccccc1,-28.1%,5.4,-23.8%,3.6,-8.1,-2.5%
CC1CC(=O)N(c2ccc(NCCc3ccccc3)c([N+](=O)[O-])c2)C1=O (centres undefined),-5.3%,-26.0,3.8%,-18.7,-4.9,9.2%
O=C(Nc1ccncc1)c1cncc(Br)c1,-23.8%,4.9,-16.7%,2.5,-7.4,-5.2%
CCn1c(SCC(=O)N2CCN(c3ccccc3)CC2)nnc1-c1c[nH]c2ccccc12,?,-3.4,20.6µM*,-6.7,9.6,2.2%
C=CCOc1ccc(CN(C)C(=O)c2ccc(CNS(=O)(=O)c3ccc(C)c(C)c3)cc2)cc1,20.6µM*,-7.6,?,1.6,-55.0*,-0.1%
COc1ccc(N(CC(=O)Nc2ccc(Cl)cc2C)S(=O)(=O)c2ccccc2)c(OC)c1,18.4µM*,.,?,.,.,4.5%
O=S(=O)(N1CCCCC1)N1CCCN(S(=O)(=O)N2CCCCC2)CC1,0.3%,5.1,10.8%,-0.4,10.4,0.0%
COc1cccc(-c2nnc3n(Cc4ccc(C)cc4)c(=O)c4ccccc4n23)c1O,25.9µM*,.,?,.,.,2.9%
CCOc1cc(-c2c(C#N)c(N)nc3c2CCCC3C)ccc1O (centres undefined),?,-6.2,9.2µM*,0.3,6.3,3.3%
CCCSCCCNC(=O)c1ccccc1NC(=O)C1=CSCCO1,?,-5.0,-28.8%,.,-9.0,4.3%
CC1=C(C(=O)N2CCOCC2)C(c2cccc3ccccc23)NC(=S)N1 (centres undefined),0.8%,0.1,13.9%,13.8,2.9,-13.5%
CC(=O)Nc1cccc(C(=O)OCC(=O)NNC(=O)c2cccs2)c1,-23.4%,-2.2,-4.1%,-22.6,10.5,-8.3%
Cc1cc2c(ccc3c2no[n+]3[O-])nn1,-17.2%,-3.2,-1.9%,2.7,-9.9,3.0%
CCC(C)N1C(=O)CCC1C(=O)N1CCN(c2ccccc2F)CC1 (centres undefined),-9.3%,-1.1,-19.8%,4.0,-17.9,-1.0%
COc1ccc(-c2cc3nc(NCc4ccc(NC(C)=O)cc4)n(C)c(=O)c3s2)cc1OC,-1.1%,0.6,-0.3%,0.7,4.3,.
O=C(NCc1cccnc1)c1cccc2c1C(=O)N(C1CCCCC1)C2,-12.3%,-1.9,-1.3%,-1.7,-0.6,-2.4%
COc1ccc(Cl)cc1NC(=O)Cn1c(=O)n(Cc2ccco2)c(=O)c2cccnc21,16.4µM*,.,?,.,.,-2.9%
C/C=C(\C)C(=O)NCCN1C2=NC[C@H](C)N2C[C@@H]1Cc1ccc(OC)cc1,-0.6%,-6.8,-20.4%,-1.3,-2.0,3.8%
COc1ccc(CC(=O)NCC2CCCN(Cc3ccc(F)c(OC)c3)C2)cc1 (centres undefined),6.4%,0.9,-11.6%,-15.6,0.0,.
COCCN(C(=O)COC(=O)CNC(=O)c1ccc(C)cc1)c1c(N)n(Cc2ccccc2)c(=O)[nH]c1=O,1.8%,-0.6,14.6%,.,10.9,.
CC(=O)Nc1ccc(Sc2ccccc2C(=O)O)cn1,15.9%,-8.8,4.4%,-2.6,13.1,.
COC(=O)c1ccccc1NC(=O)COCc1cc(-c2cccs2)on1,?,.,?,.,.,2.5%
CCCCNc1nc2ccccc2[nH]1,?,-5.5,?,0.1,42.6,4.5%
CCOC(=O)[C@]12CCCC=C1N(Cc1cccc3ccccc13)C(=O)[C@H](CC(=O)N1CCN(C(=O)C3CC3)CC1)C2,20.6µM*,-1.9,?,-0.1,-11.7,.
C=CCNc1nc(-c2sc(NC(C)=O)nc2C)cs1,16.4µM*,-4.8,10.3µM*,-16.3,-57.6*,7.0%
SMILES,DT40 TDP1 no CPT,Six1-Eya2 inh,TDP1 cell CPT,CtBP-E1A blk,IL1B secr inh,TDP1 inh
O=C(c1ccc(OC2CCN(Cc3ccccc3C(F)(F)F)CC2)cc1)N1CCCCC1,?,-7.7,?,-4.6,-84.7*,2.2%
COc1ccc(Cl)cc1NC(=O)Cn1nc(Cc2ccncc2)c2ccccc2c1=O,23.1µM*,.,?,.,.,-1.3%
CCc1ccc(-c2cc(C)no2)cc1S(=O)(=O)NCc1ccccc1OC,-29.5%,1.0,?,.,-13.3,.
CCOC(=O)[C@]12CCCC=C1N(CCc1ccc(OC)c(OC)c1)C(=O)[C@H](CC(=O)N1CCSCC1)C2,?,-7.0,16.4µM*,4.1,-9.9,.
CCC(=O)c1ccc(OCC(=O)OCC(=O)N2c3ccccc3NC(=O)C2(C)C)cc1,-15.1%,-2.7,-12.5%,8.5,-0.7,.
CSc1ncnc2c1ncn2CCCN1CCN(Cc2cccc3ccccc23)CC1,23.1µM*,-9.9,?,-11.9,?,.
COc1ccc(NC(=S)Nc2ccc(Oc3ccccc3)cc2)cc1,?,-10.6,23.1µM*,-13.8,-23.0,7.2%
CC(C)(C)c1ccc(C(=O)NCCC(=O)NNC(=O)COc2ccccc2F)cc1,-6.7%,7.5,4.6%,5.7,17.2,0.0%
COC(=O)c1ccccc1NC(=O)c1cnc(Nc2ccc(OC)cc2)c2ccccc12,9.2µM*,.,23.1µM*,.,.,0.0%
COc1cc(C(C[N+](=O)[O-])c2c(N)n(C)c(=O)n(C)c2=O)ccc1O (centres undefined),6.51µM*,3.6,6.51µM*,4.4,-1.9,2.6%
Cc1ccc(NC(=O)CSc2nnc(-c3cc4occc4n3C)n2-c2ccccc2C)cc1F,16.4µM*,.,25.9µM*,.,.,7.5%
CN1CCN(C(=O)Cn2ncc3c4ccccc4n(Cc4ccc(F)cc4)c3c2=O)CC1,7.31µM*,.,14.6µM*,.,.,5.1%
COCCNC(=O)c1cnc2sc(N3CCC(C)CC3)nn2c1=O,-5.3%,.,-5.3%,.,.,0.0%
CCOC(=O)C1CCN(C(=O)Cn2ncc3c4ccccc4n(Cc4ccc(F)cc4)c3c2=O)CC1,1.84µM*,.,3.26µM*,.,.,2.5%
CCCCn1c(N)c(N(CC)C(=O)C2=NN(c3ccccc3)C(=O)CC2)c(=O)[nH]c1=O,0.3%,5.2,11.5%,0.0,-7.3,0.7%
